Compound activity (PubChem BioAssay)
IL-1B inflam inh: inflammasome signaling inhibition, IL-1 beta readout; hit rate 4.7% among 360,000; activity change, % at 57.5 µM; THP-1 LPS/ATP IL-1B secretion, AlphaLISA, 16 h; hits give low values; in the data active = activity change below about -50%; inconclusive = mostly about -30% to -49%; note: % is set by controls: 0 for no effect and ±100 for the full control effect
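THP-1 cells pretreated 1 hr with compounds (up to 57.5 uM final), then stimulated with LPS (250 ng/mL final) plus ATP (1.25 mM final); secreted IL-1B measured by AlphaLISA after 16 hr, decreased signal indicating inhibition.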
DT40 TDP1 CPT: growth inhibition of DT40 Tdp1-/-;hTDP1 cells with camptothecin (screen for TDP1 inhibitors). chicken DT40 Tdp1-/-;hTDP1 cells + 20 nM CPT, ATP luminescence, 48 h. Potency, µM (titrated, usually from 46.2 µM), without a hit: top-dose activity change, negative = growth inhibition, most hits filed as inhibitors. hit rate 12% among 420,000. AID 686979; note: potency is the fitted concentration of half-maximal effect; % is set by controls: 0 for no effect and ±100 for the full control effect; nearly all actives have a fitted effect of over 55% in size
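Chicken DT40 Tdp1-/- cells stably complemented with human TDP1 were seeded at 400 cells/well in medium containing 20 nM camptothecin, exposed to pin-transferred compounds, and grown at 37 °C for at least 48 hr. Viability was read as ATP luminescence.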
DT40 TDP1 no CPT: qHTS for Inhibitors of human tyrosyl-DNA phosphodiesterase 1 (TDP1): qHTS in cells in absence of CPT | Potency, µM (titrated, usually from 46.2 µM), without a hit: at the top dose activity change, negative = growth inhibition, actives largely listed as inhibitors | AID 686978, 2013 | DT40 Tdp1-/- hTDP1 cells, no CPT, ATP luminescence, 48 h | hit rate 15% among 420,000; note: potency is the fitted concentration of half-maximal effect; % is set by controls: 0 for no effect and ±100 for the full control effect; nearly all actives have a fitted effect of over 55% in size
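No-CPT arm: Tdp1-/-;hTDP1 DT40 cells (400/well) plus compounds, incubated ≥48 hr at 37 °C. Readout CellTiter-Glo luminescence.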
TDP1 block: TDP1 (human) enzyme inhibition; recombinant TDP1, AlphaScreen DNA substrate cleavage; hit rate 0.28% among 350,000; Potency, µM (titrated, usually from 130 µM), without a hit: at the top dose activity change, negative = inhibition, actives largely listed as inhibitors; AID 485290; note: potency is the fitted concentration of half-maximal effect; % is set by controls: 0 for no effect and ±100 for the full control effect; nearly all actives have a fitted effect of over 40% in size
Target sequence (Q9NUW8 whole entry, looked up): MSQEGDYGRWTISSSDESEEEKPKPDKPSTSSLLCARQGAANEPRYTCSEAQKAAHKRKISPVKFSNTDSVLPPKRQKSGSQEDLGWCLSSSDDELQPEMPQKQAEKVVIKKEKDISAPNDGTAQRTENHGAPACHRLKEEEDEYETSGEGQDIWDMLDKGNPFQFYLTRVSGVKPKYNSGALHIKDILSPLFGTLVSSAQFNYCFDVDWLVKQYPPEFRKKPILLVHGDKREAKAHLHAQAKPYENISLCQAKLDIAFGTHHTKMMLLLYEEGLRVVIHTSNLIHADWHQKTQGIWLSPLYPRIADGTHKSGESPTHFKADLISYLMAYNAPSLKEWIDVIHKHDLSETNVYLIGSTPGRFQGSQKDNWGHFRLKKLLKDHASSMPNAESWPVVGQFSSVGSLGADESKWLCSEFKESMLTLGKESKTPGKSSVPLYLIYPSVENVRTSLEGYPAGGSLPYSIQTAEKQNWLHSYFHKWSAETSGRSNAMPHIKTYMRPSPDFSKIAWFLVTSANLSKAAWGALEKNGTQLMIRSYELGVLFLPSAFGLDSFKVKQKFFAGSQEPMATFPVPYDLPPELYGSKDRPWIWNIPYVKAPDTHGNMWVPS
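Enzyme-compound mixtures sat 15 min at room temperature, followed by a 5 min reaction with 15 nM final substrate and 10 min with AlphaScreen beads. Recombinant human Tdp1 was used at 1 nM final.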
HepG2 viability: kills HepG2 cells in TGF-b inhibitor counter-screen | HepG2 CAGA-GFP viability, ATP luminescence, 18 h | Potency, µM (doses to about 46.1 µM), for the others: at the highest dose activity change, negative = cytotoxicity, actives largely listed as cytotoxic | hit rate 0.76% among 410,000; note: potency is the fitted concentration of half-maximal effect
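CellTiter-Glo luminescence gave cytotoxicity after 18 hours at 37 degrees C. The cells were HepG2 CAGA-GFP in 1% FBS DMEM, stimulated with 500 pg/mL TGF-beta after compound addition. %Activity was normalised to no-cell wells (complete cell-killing) and DMSO (no toxicity), and curves were fitted and classified.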
TGFb inhibitor: blocks TGF-b signaling; HepG2 CAGA-GFP TGF-b/SMAD3 reporter, GFP fluorescence, 18 h; TGF-beta stimulated, 500 pg/mL final; Potency, µM (doses to about 46.1 µM), for inactives: at the highest dose activity, negative = inhibition, most hits filed as inhibitors; hit rate 1.2% among 410,000; note: potency is the fitted concentration of half-maximal effect; % is set by controls: 0 for no effect and ±100 for the full control effect; nearly all actives have a fitted effect of over 65% in size
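HEPG2 CAGA-GFP reporter cells (1000/well, DMEM with 1% FBS) received compounds, then recombinant TGF-beta at 500 pg/mL final for 18 hours at 37 degrees C. Per-cell GFP summed per well was normalised to unstimulated and stimulated DMSO controls before curve fitting.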
An asterisk follows results filed as active. This is a sample that favours compounds with a hit; in the whole collection about 18% have one here. Unless noted, calls come from the whole dose curve; as a rule, active = well fitted curve in the direction sought with a large enough effect; inconclusive = small, poorly fitted or top-dose-only effect, or another doubt; inactive = no such curve, though single readings can be large; an effect the other way counts as inactive or inconclusive.

What do the screens show for `O=C1C2C(c3ccccc3)CC=CC2C(c2cccc([N+](=O)[O-])c2)N1Cc1ccccc1` (configuration not stated)?
TDP1 block: 13%; HepG2 viability: -26%; TGFb inhibitor: -28%

What do the screens show for `O=C(NCc1ccccc1)C(CCc1ccccc1)n1c(=O)c(-c2ccccc2)nc2ccccc21` (configuration not stated)?
IL-1B inflam inh: 50; DT40 TDP1 CPT: -76%; DT40 TDP1 no CPT: 2.3µM*

What do the screens show for `O=C(OC[C@H]1O[C@@H](OC(=O)c2cc(O)c(O)c(OC(=O)c3cc(O)c(O)c(O)c3)c2)[C@H](OC(=O)c2cc(O)c(O)c(OC(=O)c3cc(O)c(O)c(O)c3)c2)[C@@H](OC(=O)c2cc(O)c(O)c(OC(=O)c3cc(O)c(O)c(O)c3)c2)[C@@H]1OC(=O)c1cc(O)c(O)c(OC(=O)c2cc(O)c(O)c(O)c2)c1)c1cc(O)c(O)c(OC(=O)c2cc(O)c(O)c(O)c2)c1`?
DT40 TDP1 CPT: 4.2µM*; DT40 TDP1 no CPT: 4.6µM*

How did CCOC(=O)CN1N=C(/C=C/c2ccccc2)CCC1=O do in these assays?
IL-1B inflam inh: -5; DT40 TDP1 CPT: -21%; DT40 TDP1 no CPT: -10%; HepG2 viability: -2%; TGFb inhibitor: 3%

How did CC(=O)NCCNc1ncnc2ccc(-c3ccc4c(c3)OCO4)cc12 do in these assays?
DT40 TDP1 CPT: 16µM*; DT40 TDP1 no CPT: inconclusive

What do the screens show for `COc1ccc(Cl)cc1NC(=O)C1CCN(S(=O)(=O)c2ccc(F)cc2)CC1`?
DT40 TDP1 CPT: inconclusive; DT40 TDP1 no CPT: 18µM*; HepG2 viability: -31%; TGFb inhibitor: inconclusive

How did O=[N+]([O-])c1ccc(N/N=C/c2c[nH]c3ccccc23)cc1 do in these assays?
IL-1B inflam inh: -90*; DT40 TDP1 CPT: inconclusive; DT40 TDP1 no CPT: 16µM*; TDP1 block: 6%; HepG2 viability: -21%; TGFb inhibitor: inconclusive

What do the screens show for `CCOc1cc(N2CCOCC2)c(OCC)cc1NC(=O)CN1CCC(Cc2ccccc2)CC1`?
IL-1B inflam inh: inconclusive; DT40 TDP1 CPT: 23µM*; DT40 TDP1 no CPT: inconclusive; TDP1 block: 2%; HepG2 viability: -12%; TGFb inhibitor: 5%

Results for Cc1ccc2nc3c(cc(C(=O)NC4CCCC4)c(=N)n3C3CCCCC3)c(=O)n2c1 ?
IL-1B inflam inh: 30; DT40 TDP1 CPT: inconclusive; DT40 TDP1 no CPT: inconclusive; HepG2 viability: -10%; TGFb inhibitor: -19%

Results for Cc1ccc(Cl)cc1N1CCN(C(=O)C2CCN(S(=O)(=O)c3cn(C)cn3)CC2)CC1 ?
DT40 TDP1 CPT: inconclusive; DT40 TDP1 no CPT: inconclusive; TDP1 block: -1%; HepG2 viability: -20%; TGFb inhibitor: 29%

What do the screens show for `CN(C)c1ccc(-c2ccc3c(=O)c4ccccc4n(C)c3c2)cn1`?
IL-1B inflam inh: 51; DT40 TDP1 CPT: inconclusive; DT40 TDP1 no CPT: inconclusive; HepG2 viability: -2%; TGFb inhibitor: 3%

How did O=C(CSc1nc(Nc2ccccc2)nc(N2CCOCC2)n1)Nc1ccc(Br)cc1F do in these assays?
IL-1B inflam inh: 0; DT40 TDP1 CPT: inconclusive; DT40 TDP1 no CPT: 18µM*; TDP1 block: 6%; HepG2 viability: -18%; TGFb inhibitor: 14%

What do the screens show for `CCOC(=O)[C@@H]1[C@H]2COc3ccccc3[C@@H]2N2C(=O)N(c3cccc(F)c3)C(=O)[C@]12C`?
IL-1B inflam inh: 1; DT40 TDP1 CPT: -2%; DT40 TDP1 no CPT: -9%; HepG2 viability: 2%; TGFb inhibitor: -3%

How did COc1ccccc1N1CCN(C(=O)CCS(=O)(=O)c2cc(Br)cc3c2N(C(C)=O)CC3)CC1 do in these assays?
DT40 TDP1 CPT: inconclusive; DT40 TDP1 no CPT: inconclusive; TDP1 block: -6%; HepG2 viability: -16%; TGFb inhibitor: inconclusive

How did O=C(NCc1ccc(Cl)cc1)NC1COc2ccccc2C1 (configuration not stated) do in these assays?
DT40 TDP1 CPT: -1%; DT40 TDP1 no CPT: -10%; TDP1 block: -5%; HepG2 viability: -7%; TGFb inhibitor: 31%

Results for CCCCC(=O)N1CCN(c2nc3ccc(Br)cc3s2)CC1 ?
IL-1B inflam inh: -88*; DT40 TDP1 CPT: 16µM*; DT40 TDP1 no CPT: 15µM*; TDP1 block: 0%; HepG2 viability: -17%; TGFb inhibitor: -22%

How did CCc1ccc(CN2CCCC(CNC(=O)c3cc(OC)cc(OC)c3)C2)cc1 (configuration not stated) do in these assays?
IL-1B inflam inh: inconclusive; DT40 TDP1 CPT: inconclusive; DT40 TDP1 no CPT: inconclusive; HepG2 viability: -33%; TGFb inhibitor: -12%

How did Nc1ccc(C#Cc2c(-c3ccsc3)oc3ccc(N4CCOCC4)cc23)cc1 do in these assays?
IL-1B inflam inh: -1; DT40 TDP1 CPT: inconclusive; DT40 TDP1 no CPT: inconclusive; HepG2 viability: -20%; TGFb inhibitor: inconclusive

How did CSCCC(NS(=O)(=O)c1ccc2ccccc2c1)C(=O)OCC(=O)c1ccc(C(C)C)cc1 (configuration not stated) do in these assays?
IL-1B inflam inh: 3; DT40 TDP1 CPT: 23µM*; DT40 TDP1 no CPT: 16µM*; TDP1 block: 3%; HepG2 viability: -1%; TGFb inhibitor: -27%

What do the screens show for `Cc1ccc2cccc(NC(=O)c3ccc(-c4cccc(Cl)c4)o3)c2n1`?
DT40 TDP1 CPT: 4%; DT40 TDP1 no CPT: -8%; TDP1 block: -5%; HepG2 viability: -45%; TGFb inhibitor: 29%

How did COc1ccc(OC)c(NC(=O)c2cc(-c3cc(Cl)ccc3O)n[nH]2)c1 do in these assays?
IL-1B inflam inh: inconclusive; DT40 TDP1 CPT: 18µM*; DT40 TDP1 no CPT: 12µM*; TDP1 block: -6%; HepG2 viability: -32%; TGFb inhibitor: -26%

Results for CN(C)CCCN(C(=O)c1ccc(S(=O)(=O)N(C)C2CCCCC2)cc1)c1nc2ccc(Br)cc2s1 ?
IL-1B inflam inh: -83*; DT40 TDP1 CPT: inconclusive; DT40 TDP1 no CPT: inconclusive; TDP1 block: 8%; HepG2 viability: -63%; TGFb inhibitor: inconclusive

What do the screens show for `COc1ccc(-n2c(CNc3ccc(C)cc3)nnc2SCc2ccccc2)cc1`?
IL-1B inflam inh: -19; DT40 TDP1 CPT: inconclusive; DT40 TDP1 no CPT: 16µM*; TDP1 block: -5%; HepG2 viability: -48%; TGFb inhibitor: inconclusive

What do the screens show for `COc1cccc(CNC(=O)CCCN2C(=O)CCn3nc(-c4cccn4C)cc32)c1`?
DT40 TDP1 CPT: -28%; DT40 TDP1 no CPT: -22%; TDP1 block: 4%; HepG2 viability: -3%; TGFb inhibitor: 2%

How did CCCN(CC1CC1)c1nc(N)c(C#N)c(CC#N)c1C#N do in these assays?
IL-1B inflam inh: 0; DT40 TDP1 CPT: inconclusive; DT40 TDP1 no CPT: 18µM*; TDP1 block: 3%; HepG2 viability: -3%; TGFb inhibitor: inconclusive

Results for S=C(NCc1ccc(Cl)cc1)Nc1ccc(Cl)cc1Cl ?
IL-1B inflam inh: -1; DT40 TDP1 CPT: -14%; DT40 TDP1 no CPT: inconclusive; TDP1 block: 3%; HepG2 viability: -3%; TGFb inhibitor: -14%
